Screens (PubChem)
The list is not random: actives were taken first. Their share in the collection is about 1.9%.
Abeta rescue – qHTS for compounds that reverse cellular toxicity of Amyloid beta (A-beta) peptide in yeast: Primary Screen. yeast expressing A-beta42, growth rescue, OD600, 48 h; response scale: 0% DMSO, 100% iron-clioquinol control. Potency, µM (series often up to 46.1 µM), actives largely listed as activators. hit rate 0.063% among 410,000. AID 1347071, 2019; further: potency means the concentration at half of the fitted maximal effect; nearly all actives have a fitted effect of over 55% in size
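Growth rescue measured by 600 nm absorbance after 48 h yeast culture at 30 C with compound. Values normalized between DMSO and an equimolar ferric chloride plus clioquinol control.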
FUS yeast rescue – qHTS for Suppressors of FUS Proteinopathy: Primary screen using FUS-linked yeast assay | Potency, µM (top dose mostly 76.6 µM), hits mostly activators | S. cerevisiae FUS-expressing, growth rescue, OD600, 24 h | hit rate 0.24% among 390,000;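 further: potency means the concentration at half of the fitted maximal effect; plate controls were DMSO vehicle for no effect and reference control for full effect; nearly all actives have a fitted effect of over 55% in size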
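FUS-expressing yeast, raffinose-pregrown, induced in 2% galactose minimal medium at OD 0.005; compounds in a dilution series, 24hr at 30C. Growth restoration read as absorbance at 600 nm. CP55940 positive control, DMSO negative.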
PTHR1 agonist – qHTS for PTHR1 Agonists: Primary Screen | Parathyroid hormone/parathyroid hormone-related peptide receptor (Homo sapiens), Q03431 | HEK293 GP2 PTHR1 cells, GloSensor cAMP luminescence, 1 h | Potency, µM (series often up to 115 µM), inactives show at the top dose activation, hits mostly activators | hit rate 0.075% among 410,000 | AID 743266, 2014; further: potency means the concentration at half of the fitted maximal effect; nearly all actives have a fitted effect of over 55% in size
Target sequence (Q03431 whole entry, looked up): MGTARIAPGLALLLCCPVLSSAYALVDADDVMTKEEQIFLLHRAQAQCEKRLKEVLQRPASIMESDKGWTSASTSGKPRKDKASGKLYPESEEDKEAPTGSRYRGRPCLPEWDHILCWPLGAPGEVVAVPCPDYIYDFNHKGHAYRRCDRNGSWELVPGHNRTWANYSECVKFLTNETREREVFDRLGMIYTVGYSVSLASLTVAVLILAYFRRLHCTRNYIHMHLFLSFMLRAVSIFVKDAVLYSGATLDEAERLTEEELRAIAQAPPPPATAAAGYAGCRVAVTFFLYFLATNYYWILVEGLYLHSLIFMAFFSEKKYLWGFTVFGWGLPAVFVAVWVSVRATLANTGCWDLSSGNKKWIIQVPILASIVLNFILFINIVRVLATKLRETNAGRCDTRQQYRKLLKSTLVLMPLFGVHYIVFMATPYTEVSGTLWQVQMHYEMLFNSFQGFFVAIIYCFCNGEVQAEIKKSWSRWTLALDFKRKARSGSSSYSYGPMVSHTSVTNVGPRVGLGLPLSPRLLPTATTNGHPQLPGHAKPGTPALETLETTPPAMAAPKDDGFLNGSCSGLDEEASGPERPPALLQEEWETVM
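HEK-293-derived GP2 cells expressing PTHR1 and a GloSensor cAMP reporter, 3,000/well, plated overnight, given luciferin plus IBMX (each 0.5 mM as added) for 1 h at 37 °C, then compound for 1 h at 37 °C. Luminescence was read after 15 min at room temperature.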
LDHA inh – qHTS assay for inhibitors of human lactate dehydrogenase; L-lactate dehydrogenase A chain (Homo sapiens), P00338; purified LDHA, NADH/diaphorase-resazurin fluorescence; active compounds read low; activity change, % (values are at about 110 or 230 µM); hit rate 0.15% among 480,000; AID 1347041, 2019; in the data active means activity change below about -30%; inconclusive means mostly about -25% to -30%;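 further: plate controls were DMSO wells for no effect and wells without enzyme for full effect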
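Human LDH5 at 2 nM final in Tris HCl pH 7.4 with 0.06 mM NADH and 0.2 mM pyruvate, reacted 5 minutes at room temperature. Remaining NADH coupled via diaphorase/resazurin; resorufin fluorescence read at 0 and 20 minutes, normalized to enzyme-free and DMSO wells.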
aSyn yeast inh – qHTS of alpha-syn Inhibitors; Yeast expressing alpha-synuclein, growth rescue, BacTiter-Glo, 24 h; Potency, µM (titrated, usually from 46.1 µM), inactives show at the highest dose growth rescue (activation), most hits filed as activators; hit rate 0.14% among 370,000; AID 652106, 2013; further: potency means the concentration at half of the fitted maximal effect; % of control where 0% means no effect; nearly all actives have a fitted effect of over 65% in size
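Screening used galactose-induced yeast with toxic alpha-synuclein levels, exposed to compound for 24 hr at 30 deg C. Cell growth, read with BacTiter-Glo luminescence, gave the measured signal.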
TDP43 rescue – qHTS of TDP-43 Inhibitors. TDP-43 expressing yeast growth rescue, BacTiter-Glo, 24 h. Potency, µM (doses to about 46.1 µM), inactives show at the top dose growth rescue (activation), actives largely listed as activators. hit rate 1.8% among 410,000; further: potency means the concentration at half of the fitted maximal effect; % of control where 0% means no effect; nearly all actives have a fitted effect of over 50% in size
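In this qHTS, compounds that restore growth of yeast expressing TDP-43 appear as activators. Cells (OD600=0.02, galactose medium, raffinose-pregrown) are incubated with compound 24 hr at 30 deg C and growth is quantified by BacTiter-Glo.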
Starred values were filed as active, the others as inactive; i = inactive; u = inconclusive; x = no result shown; [ ] = dose if it differs, or a comment. Unless noted, the call rests on the fitted dose curve; in most records, active means well fitted curve in the direction sought with a large enough effect; inconclusive means small, poorly fitted or top-dose-only effect, or another doubt; inactive means no such curve, though single readings can be large; an effect the other way counts as inactive or inconclusive.

SMILES	Abeta rescue	FUS yeast rescue	PTHR1 agonist	LDHA inh	aSyn yeast inh	TDP43 rescue
Cc1cccc(C(=O)NC(C)c2ccc(OC(F)F)cc2)n1 (stereo not given)	x	x	x	-3	x	x
COc1ccc(-c2c(NC(=O)c3ccc([N+](=O)[O-])cc3)oc3ccccc3c2=O)cc1OC	x	x	x	0	x	x
O=C1CCC[C@@H]2Cc3[nH]c4c(Cl)ccc(Cl)c4c3[C@@H]3CCN1[C@H]23	i	i	-3%	-8	15%	28µM*
O=C(CCNc1cc(Cl)cc(Cl)c1)c1ccco1	i	i	i	2	16%	16µM*
c1cc2nc(C34CC5CC(CC(C5)C3)C4)[nH]c2cn1	i	i	-1%	-33*	-2%	9%
Cc1noc(-c2ccccc2OCC(=O)Nc2ccccc2[N+](=O)[O-])n1	i	i	i	0	x	20µM*
O=C(CN1CCN(c2ccccc2O)CC1)Nc1ccnn1Cc1cccc(Cl)c1	x	x	x	6	x	x
CCc1cccc(Nc2ncnc3onc(-c4ccc(F)cc4)c23)c1	i	i	i	0	x	u
CC1(C(=O)NCc2cccc(C(F)(F)F)c2)CCN1Cc1cc2ccccc2o1 (stereo not given)	i	i	-17%	2	13%	0%
COc1ccc(-c2nc3cc(C)c(Br)c(C)n3c2CC2CCCCC2)cc1OC	i	i	i	2	2%	22µM*
Cc1cccc(C)c1NC(=O)c1ccc(-c2cc(F)ccc2F)o1	i	i	-51%	x	-1%	11µM*
CCCCc1nc2cc(C(=O)N3CCCC(COC)C3)ccc2o1 (stereo not given)	i	x	-19%	0	2%	u
O=C(/C=C/c1ccccc1[N+](=O)[O-])OCC(=O)c1ccccc1	i	i	i	-3	10%	20µM*
Clc1ccc(CNc2ncnc3onc(-c4ccc(Cl)cc4)c23)cc1	i	u	i	2	x	13µM*
Cc1cccc(N2CCN(C(=O)COc3ccc4c(c3)CCC4)CC2C)c1 (stereo not given)	i	u	-12%	-1	26%	35µM*
Cc1ccc(C(=O)NC2CCc3ccccc3C2=O)cc1 (stereo not given)	i	i	-26%	-1	-3%	14µM*
O=[N+]([O-])c1cc(S(=O)(=O)Nc2cccc(Cl)c2)ccc1N/N=C/c1cccc(F)c1	x	x	x	-1	x	x
Cc1nc(N)sc1-c1csc(Nc2ccccn2)n1	i	i	-15%[57.5 µM]	6	4%	9%
Cc1ccc(Nc2nc(-c3ccccc3)nc3ccccc23)cc1	i	i	-8%	0	-31%	13µM*
Fc1cccc(Cn2ccc(-c3ccc4c(c3)OCO4)n2)c1	i	i	i	-1	-14%	13µM*
Cc1cc(-c2ccc(C)c(S(=O)(=O)NCc3ccc(Cl)cc3)c2)on1	i	i	-41%	0	x	32µM*
CC(=O)Nc1cc(C(F)(F)F)ccc1OCCOc1ccccc1	i	i	-12%	0	-3%	13µM*
COC(=O)c1sc(NC(=O)COc2c(C)cccc2C)nc1C	i	i	i	3	10%	20µM*
c1csc(Cn2c(-c3cccs3)nc3ccccc32)c1	i	i	i	-2	-16%	13µM*
Cc1c(Cl)ccc2sc(N3CCN(C(=O)C4=COCCO4)CC3)nc12	i	i	-46%	-4	8%	u
CC(C)(C)C(=O)/C(C#N)=C/c1ccccc1OCc1ccccc1Cl	x	x	x	-1	x	x
